From PubChem BioAssay AID463173 (ICCB-Longwood Screening Facility, Harvard Medical School, 2010)
The whole screen tested about 52,000 compounds, of which about 4,300 (8.3%) were called active. The entries come from a sample that favours actives as a whole. A number with no mark means an inactive call. Rule as the data show it: active = survival mostly below about 52% (no sharp cut-off); inactive = mostly above about 56%.

These molecules were tested on DeltatarO mutant (assay: growth inhibition of S. aureus wild type versus tarO mutant, primary screen, teichoic acid synthesis inhibitors, RN4220, OD600 (AID 463173)). Settings: OD600, 18 h, stronger effect = lower value, screened at 18.75 µg/mL (by protocol).
Work on Cc1nnc(NC(=O)CSc2nccn2-c2ccc(Cl)cc2)s1 yielded a survival of 104%. Cc1cccc(Oc2ccc3c(c2)Oc2ccccc2NC3=O)c1 showed a survival of 73%. In the case of Cc1cccc(Cn2c(COc3ccccc3)nc3ccccc32)c1, the survival is reported as -2% (active). With CCOC(=O)c1cccc(NC(=O)c2cc(S(=O)(=O)N3CCCCCC3)cn2C)c1 the survival was 74%. CCOC(=O)c1c(CC(C)C)csc1NC(C)=O gave a survival of 71%. Molecule CCOc1ccc2nc(Cl)c(C3CC(c4ccc(C)cc4)=NN3C(=O)CCC(=O)O)cc2c1 (stereo not given) has a survival of 50%. Work on COc1ccc(NC(=O)c2ccc(-c3nc(CSc4ccccc4)c(C)o3)cc2)cc1OC yielded a survival of 84%. With CCOc1ccc(CNC(=O)c2nn(-c3ccc(OC)cc3)c(=O)c3c2c2ccccc2n3C)cc1 the survival was 101%. For COc1ccc(NC(=O)c2c(C)oc3ccc(O)c(CN4CCCCCC4)c23)cc1Cl, the survival was 94%. For CCOC(=O)c1cccc(NC(=O)c2ccc3c(Cl)c4c(nc3c2)CCC4)c1, the survival was 41% (active). Molecule COc1ccccc1CNC(=O)c1c(O)nc2c(C)cccn2c1=O has a survival of 69%. With COc1cccc(Cn2c(=O)cc(C)c3c(C)nn(C)c32)c1 the survival was 89%. With CC(OC(=O)CN1C(=O)COc2ccccc21)C(=O)NCc1cccs1 (stereo not given) the survival was 100%. COCCn1c(SCC(=O)c2ccc(F)cc2)nc2cc(C(=O)NC3CCCC3)ccc2c1=O was tested, and the survival was 94%. For CCn1c(C(=O)NCc2ccccc2C)cc2oc3ccccc3c21, the survival was 14% (active). Work on O=C(OCc1cc(=O)n2nc(-c3cccs3)sc2n1)c1ccccc1Br yielded a survival of 75%. With CC(C)CSc1ccccc1NC(=O)c1sc2nc(-c3ccncc3)ccc2c1N the survival was 46% (active). Cc1ccc(CNC(=O)c2cc(S(=O)(=O)N3CCCCCC3)cn2C)cc1 showed a survival of 74%. With COc1ccccc1/C=C/c1nc(C#N)c(NC2CCCCC2)o1 the survival was 85%. With CCOc1ccc(-c2n[nH]c3c2C(c2ccccc2OC)N(c2ccc(Br)cc2)C3=O)cc1 (stereo not given) the survival was 69%. With CCOc1cc(C2C(C(=O)OC)=C(C)NC3=C2C(=O)c2ccccc23)c(Br)cc1OC (stereo not given) the survival was 52%. For CCCCN(c1ccccc1)S(=O)(=O)c1cc2c3c(c1)C(C)C(=O)N3CCC2 (stereo not given), the survival was 69%. For COc1ccccc1CNc1nc2ccccc2c2nc(-c3cccnc3)nn12, the survival was 48% (active). With Cc1cc(OC(C)C(=O)N(Cc2ccco2)Cc2ccco2)cc(C)c1Cl (stereo not given) the survival was 35% (active). CC1CCN(c2nn3c(=O)c(C(=O)NCCc4ccccc4)cnc3s2)CC1 showed a survival of 95%. Cc1ccc2c(c1)sc1nc(=O)n(-c3cccc(Cl)c3)c(=O)n12 was tested, and the survival was 85%. CC1CCC(Nc2nnnn2-c2ccccc2)CC1 (stereo not given) gave a survival of 87%. CCC(=O)N1CCc2cc(S(=O)(=O)NCCC(=O)NC(C)c3ccccc3)ccc21 (stereo not given) gave a survival of 85%. In the case of Cc1ccc(SCC(=O)Nc2ccc3oc(-c4ccccc4F)nc3c2)cc1, the survival is reported as 57% (active). Work on Cc1c(NC(=O)Nc2ccc(Cl)c(C(F)(F)F)c2)c(=O)n(-c2ccccc2)n1C yielded a survival of 124%. COc1ccc(OC)c(C(=O)CC2(O)C(=O)N(Cc3ccccc3C)c3ccccc32)c1 (stereo not given) showed a survival of 165%. With COCCNC(=O)Cn1nc(-c2ccc(C)cc2)c2ccccc2c1=O the survival was 39% (active). In the case of Cc1nc2c(cnn2-c2ccccc2)c(=O)n1-c1ccccc1, the survival is reported as 73%. CCOC(=O)c1cc2c(=O)n3ccccc3nc2n(CC2CCCO2)c1=NC(=O)c1ccc(OCC)cc1 (stereo not given) showed a survival of 51%. For COc1ccc(NC(=O)CC2C(=O)N(c3ccc(OC)cc3)C(=O)N2Cc2ccc(OC)c(OC)c2)cc1 (stereo not given), the survival was 131%. In the case of CCc1ccc(C(=O)c2cn(CC(=O)Nc3ccc4c(c3)OCCO4)c3ccc(C)cc3c2=O)cc1, the survival is reported as 57% (active). O=C1C2(Cc3ccccc3)CN3CN(C2)CC1(Cc1ccccc1)C3 gave a survival of 75%. For CCOc1ccc(C(=O)NCCc2sc(-c3ccc(C)cc3)nc2C)cc1, the survival was -1% (active). For Cc1cc(Oc2c(C(F)(F)F)oc3c(CN4CCC(C)CC4)c(O)ccc3c2=O)cc(C)c1Cl, the survival was 70%. Work on Oc1ccc(NCc2ccccc2OCc2ccccc2)cc1 yielded a survival of 61%. For Cc1ccc(Cn2cc(CCC(=O)NC3CCC(C)CC3)c3ccccc32)cc1 (stereo not given), the survival was 74%. For Cc1nc(N2CCOCC2)c2c(C(=O)N3CCN(c4cccc(C(F)(F)F)c4)CC3)c(C)oc2n1, the survival was 105%. In the case of CCC(Oc1ccc(F)cc1)C(=O)Nc1nc2c(s1)CCCC2 (stereo not given), the survival is reported as 83%. CC(=O)N1CCCc2cc(S(=O)(=O)N3CCC(N(C)C(C)C)CC3)ccc21 showed a survival of 94%. In the case of COC(=O)c1cc2oc(C)cc2n1CC(=O)Nc1cc(Cl)ccc1OC, the survival is reported as 77%. Molecule Cn1c(=O)c2c(-c3ccc(Cl)cc3)n(CCc3ccccc3)cc2n(C)c1=O has a survival of 93%. COc1ccc(CCNC(=O)CN2C(=O)COc3ccccc32)cc1OC showed a survival of 126%. In the case of O=C(Cn1c(C(=O)N2CCOCC2)cc2sccc21)c1ccccc1, the survival is reported as 99%. For CCc1ccccc1NC(=O)C(C)n1nc(-c2ccc(C)c(C)c2)ccc1=O (stereo not given), the survival was 54%. Molecule Cc1ccc(C(=O)N2CCc3cc(CNC(=O)COc4ccccc4)ccc32)cc1 has a survival of 89%. With CN(C)c1ccc(CNC(=O)C2COc3ccccc3C2)cc1 (stereo not given) the survival was 32% (active). Work on CCn1c(=O)c2cc(C(=O)N(C)c3cc(Cl)c(OC)cc3OC)sc2c2ccccc21 yielded a survival of 80%. Molecule O=C(Cn1ccn(-c2ccc(F)c(F)c2)c(=O)c1=O)NCc1ccccc1 has a survival of 62%. With Cc1nn(-c2nc(-c3ccccc3)cc(C(F)(F)F)n2)c(C)c1Cl the survival was 5% (active). Work on COc1ccc(CNS(=O)(=O)c2cc3c(cc2Cl)N(C(C)=O)CCO3)cc1 yielded a survival of 74%. With Fc1ccc(C(NCCc2ccc(Cl)cc2)c2nnc(-c3ccccc3)o2)c(Cl)c1 (stereo not given) the survival was -2% (active). Molecule CCN(C(=O)c1cc2c(=O)n(CC)c3ccccc3c2s1)c1cccc(C(F)(F)F)c1 has a survival of 72%. With Cc1c(C(=O)N(Cc2ccc(N(C)C)cc2)Cc2ccco2)oc2cc(Br)ccc12 the survival was 68%. COc1ccc(-n2c3c(cc(-c4nc(-c5ccc(Cl)cc5)cs4)c2=O)C(=O)CC(C)(C)C3)cc1 was tested, and the survival was 140%. With CC1CN(C(=O)N2CCC(C(=O)NCc3ccccc3F)CC2)c2cc(Cl)ccc2O1 (stereo not given) the survival was 60%. Molecule Cc1ccc(S(=O)(=O)c2cn(Cc3ccccc3)c3cc(N4CCCC4)c(F)cc3c2=O)cc1 has a survival of 71%. Work on CCC1CN(C(=O)Nc2ccc(Br)cc2F)c2ccccc2S1 (stereo not given) yielded a survival of 90%. With Cc1c(Cl)cccc1Nc1nn2c(=O)c3ccccc3nc2s1 the survival was 73%. Molecule COc1ccccc1C(=O)NCC(=O)O has a survival of 76%. For CCCCN(CC)C(=O)CSc1nc2n[nH]c(C)c2c(=N)n1-c1cccc(Cl)c1, the survival was 17% (active). In the case of COc1ccc2c(c1)N(C)/C(=C1/SC(=Nc3ccc(C)cc3)N(C)C1=O)S2, the survival is reported as 102%. Molecule Cc1ccc(C)c(NC(=O)n2ncc3cc(Cl)ccc32)c1 has a survival of 82%. In the case of O=C(NCCc1ccccc1)C1CCN(c2ncnc3c2nc2n3CCCCC2)CC1, the survival is reported as -2% (active). Work on CC1(c2ccc(Cl)cc2)NC(=O)CS1 (stereo not given) yielded a survival of 96%. COc1ccc(NC(=O)c2ccco2)cc1NC(=O)COc1cc(C)cc(C)c1 showed a survival of 121%. With COc1ccc(-n2cnc3cc(C(=O)NCCC4=CCCCC4)ccc32)cc1 the survival was 75%. Work on COc1ccc(OC)c(NC(=O)c2nc(SCc3ccc(F)cc3)ncc2Cl)c1 yielded a survival of 77%. In the case of CCOc1ccc(C(=O)c2cn(Cc3cccc(OC)c3)c3cc4c(cc3c2=O)OCO4)cc1, the survival is reported as 72%. In the case of CCOc1cccc2cc(-c3cn4c(n3)sc3cc(C)ccc34)c(=O)oc12, the survival is reported as -4% (active). CCN(CC)C(C)C#Cc1ccccc1 (stereo not given) gave a survival of 95%. In the case of CCn1c(C(=O)NCc2ccccc2)cc2sc(Cl)cc21, the survival is reported as 34% (active). CS(=O)(=O)CCC(C(=O)Nc1cccc(C(F)(F)F)c1)N1Cc2ccccc2C1=O (stereo not given) was tested, and the survival was 17% (active). Molecule CCOC(=O)c1c(NC(=O)/C=C/c2ccc(OC)c(OC)c2)sc(C(C)=O)c1C has a survival of 118%. In the case of COc1cccc(Cn2c(Oc3cc(C)cc(C)c3)nc3c2c(=O)n(C)c(=O)n3C)c1, the survival is reported as 31% (active). With Clc1ccc(-c2nc3ncccn3c2Nc2ccc3c(c2)OCCO3)cc1 the survival was 89%. In the case of Cc1ccc(-n2ncc(C(=O)NC3CCCC3)c2C2CCN(C(=O)OC(C)(C)C)CC2)c(C)c1, the survival is reported as 70%. In the case of O=C(NCc1ccccc1)c1ccc2c(c1)N(Cc1ccccc1F)C(=O)c1ccccc1S2=O (stereo not given), the survival is reported as 92%. Cc1cc(C)cc(NC(=O)CCc2c(C)nc3c4cccnc4nn3c2C)c1 showed a survival of 99%. With CCCC(=O)N(c1ccc2oc(-c3ccccc3)c(C(=O)OCC)c2c1)S(=O)(=O)c1ccc(C)cc1 the survival was 140%. For COc1ccc(C2C(C(=O)Nc3cccnc3)=C(C)Nc3nc(SCc4ccccc4)nn32)cc1 (stereo not given), the survival was 57%. CCOc1ccc(N(Cc2ccccc2)C(=O)c2nc(SC)ncc2Cl)cc1 gave a survival of 72%. In the case of COc1ccc(C(=O)Nc2ccc(NC(=O)c3ccco3)cc2)cc1OC, the survival is reported as 71%. In the case of COc1cc2c(C(=O)N(C)c3cc(Cl)ccc3OC)cn(CC(C)C)c(=O)c2cc1OC, the survival is reported as 48% (active). CCOc1ccccc1NC(=O)CN1C(=O)C(=O)c2ccccc21 was tested, and the survival was 94%. In the case of Cc1cc(C)c(Nc2nn3c(=O)c4cc5c(cc4nc3s2)OCO5)c(C)c1, the survival is reported as 51%.
